We go through eight compounds from PubChem BioAssay (NCI).

Common to all, as to test: NCI-60 one-dose screen, 48 h (100 = growth as untreated, 0 = no growth, -100 = all killed)
What all share (settings): 10 µM unless noted

In assay [1] the test system is DU-145 prostate.
Assay [2] has as its system K-562 leukemia.
Assay [3] relates to MALME-3M melanoma.
In assay [4] the test system is MDA-MB-231 breast.
Assay [5] relates to RXF 393 renal.
The subject of assay [6] is SF-268 CNS.
Assay [7] relates to SF-295 CNS.
In assay [8] the test system is SF-539 CNS.
Assay [9] has as its system UACC-257 melanoma.
Assay [10] concerns M14 melanoma.
Assay [11] concerns HCT-15 colon.
Assay [12] relates to HT29 colon.
Assay [13] concerns SNB-75 CNS.
The test system of assay [14] is SNB-19 CNS.
Assay [15] relates to U251 CNS.
For assay [16], the system named is PC-3 prostate.
Assay [17] concerns SK-MEL-5 melanoma.
Assay [18] relates to UACC-62 melanoma.
Assay [19] has as its system SK-MEL-28 melanoma.

Structures are written as SMILES. The panel holds about 83,000 compounds, 20% with a hit somewhere; the sample as a whole holds those more often.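 Results are percent growth after 48 hours of single-concentration exposure. 100 means growth as in untreated cells, lower positive values show inhibition; negative values down to -100 show cell death.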 A number with no mark means an inactive call. The source made the active and inactive calls. The calls were made as follows: active = growth percent below 10; inactive = the rest.

Turning to `COc1cc2c(c(OC)c1OC)C(=O)CC(c1cccc(NC(=O)c3cc([N+](=O)[O-])ccc3Cl)c1)O2` (configuration not stated), the growth was 5.58% (active) in assay [1]; 19.5% in [2]; 51.9% in assay [3]; 6.08% (active) in assay [4]; -6.08% (active) in assay [5]; 42.2% in assay [6]. Also, the growth in assay [7] was 49.8%; in assay [8], 22.2%; in [9], 39.9%; in assay [10], 0.0604% (active); in assay [11] it was -0.987% (active); in assay [12] it was 23.2%. Further, the growth is 12.9% in assay [13]; 52.6% in assay [14]; 30.7% in assay [15]; 42.7% in assay [16]; 23.3% in assay [17]; 45.2% in [18]. In addition, in assay [19], the growth was 34.1%.

`COc1ccc(/C=C/c2nc3ccccc3n3c(-c4ccc(Cl)cc4)nnc23)cc1`: the growth in [1] is 98.5%; in assay [2] it was 72.4%; in assay [3], 104%; in [4], 91.7%; in assay [5] it was 100%; in [6], 79.4%. Besides, the growth was 123% in [7]; 90.8% in [8]; 102% in assay [9]; 102% in assay [10]; 93.3% in assay [11]; 102% in assay [12]. The growth in assay [13] was 61.2%; in assay [14], 94.7%; in [15], 87.5%; in assay [16], 77.1%; in assay [17] it was 98.6%; in assay [18], 81.3%. Moreover, in assay [19], the growth was 104%.

For `C=C1CCC2C3(C)COC(c4cc(F)cc(F)c4)OC3CCC2(C)C1CC(O)C1=CCOC1=O` (configuration not stated), the growth in assay [1] was 72.9%; in assay [2], 24.6%; in assay [3], 88.6%; in [4], 63.2%; in [5], 56.4%; in assay [6], 97.3%. Further, the growth in assay [7] was 77.9%; in assay [8], 79.6%; in assay [9], 73.7%; in assay [10], 58.7%; in [11] it was 7.8% (active); in assay [12], 27.2%. The growth in assay [13] is 38.1%; in assay [14], 88.6%; in assay [15] it was 69.1%; in assay [16], 25.8%; in assay [17] it was 77.8%; in assay [18] it was 68.8%. The growth in assay [19] was 46.7%.

As for `O=C(COc1ccc(NC(=O)Nc2ccc(Cl)c(Cl)c2)cc1)N=Nc1c(O)[nH]c2ccccc12`, the growth in assay [1] is -42.7% (active); in assay [2], 5.06% (active); in assay [3], -79.3% (active); in [4], -66.8% (active); in assay [5], -52.7% (active); in assay [6], -5.94% (active). The growth in [7] was -48.9% (active); in assay [8], -86.3% (active); in assay [9], -44.5% (active); in assay [10], -76.5% (active); in [11], 56.1%; in assay [12], -45.9% (active). Also, the growth was -39.5% (active) in assay [13]; -24.5% (active) in assay [14]; -87.7% (active) in assay [15]; -44.6% (active) in assay [16]; 25.2% in [17]; -56.5% (active) in assay [18]. In assay [19], the growth is -90.4% (active).

On to `Cn1cc(-c2nc(N)nnc2-c2c[nH]c3ccc(Br)cc23)c2cccnc21`, for which the growth in assay [1] is 59.7%; in assay [2], 24.5%; in [3], 57%; in assay [4] it was 63.1%; in [5], 63.9%; in assay [6] it was 66.7%. Further, the growth was 18.1% in assay [7]; 20.1% in assay [8]; 81.3% in [9]; 33.9% in assay [10]; 33.2% in assay [11]; 23.1% in assay [12]. The growth in [13] is 31.3%; in assay [14] it was 52.7%; in assay [15], 39.5%; in [16], 59.9%; in assay [17] it was 26.3%; in assay [18], 53.9%. Moreover, the growth in assay [19] was 59.9%.

As to `CC(=O)Nc1ccc(-n2cnc3cc(-c4ccc(O)cc4)ccc32)cc1C(F)(F)F`, the growth is 23% in assay [1]; 25% in [2]; 19.1% in assay [3]; 42.7% in assay [4]; 26% in assay [5]; 21.7% in assay [6]. Moreover, the growth was -13.7% (active) in assay [7]; 24.2% in [8]; 39.7% in assay [9]; 30.3% in [10]; 16.1% in assay [11]; 26.3% in assay [12]. The growth in [13] was 8.79% (active); in assay [14] it was 27.8%; in assay [15], 18%; in assay [16], 44.8%; in assay [17], 5.35% (active); in [18], 21.1%. Moreover, in assay [19], the growth is 20.5%.

As for `COc1ccc(C(=O)/C=C/c2ccc(OC)c(OCc3ccccc3)c2)cc1OC`, the growth in assay [1] is 15.4%; in [2], 13.2%; in assay [3] it was 74.1%; in assay [4], 17.9%; in assay [5], -10.4% (active); in assay [6], 21.1%. Also, the growth in assay [7] is 69%; in [8], -27.2% (active); in [9], 42.7%; in assay [10], 34.6%; in [11] it was 1.81% (active); in assay [12], 5.47% (active). Further, the growth in assay [13] is 39.7%; in assay [14], 17.3%; in assay [15], 7.69% (active); in [16], 25.1%; in [17], 31.9%; in [18] it was 14.8%. The growth in [19] is 39.8%.

Consider `CC(=O)Nc1ccc(-n2cnc3ccc(-c4ccc(O)cc4)cc32)cc1`, for which the growth in assay [1] was 44.7%; in assay [2], 56.6%; in assay [3] it was 50.3%; in [4] it was 70.4%; in assay [5], 10.9%; in assay [6], 36.3%. Further, the growth in [7] was 56%; in [8], 34.2%; in assay [9] it was 67.3%; in assay [10], 48.7%; in assay [11], 52%; in assay [12], 102%. Moreover, the growth in [13] was 56.5%; in assay [14], 55.5%; in [15] it was 37%; in [16], 47.6%; in assay [17] it was 54.6%; in assay [18], 46.1%. Further, in assay [19], the growth is 44.3%.
